For seven compounds, Potency results are on record in PubChem BioAssay (Tox21).

Results filed as inconclusive are left out. Active and inactive are the calls of the source. Unless noted, calls follow the shape of the full dose curve.

A short description of assay [1]: Nuclear factor erythroid 2-related factor 2/antioxidant responsive element (Nrf2/ARE) small molecule agonists: qHTS cell viability counter screen in human keratinocytes (AID 1919968; active = well fitted curve in the direction sought with a large enough effect in the repeat runs; an effect the other way counts as inactive or inconclusive; also: nearly all actives have a fitted effect of over 55% in size; also: potency is read from the fitted curve at half-maximal effect). Summed up:
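After a 5 h attachment period, ARE-reporter keratinocytes were dosed with compounds in DMSO and then cultured 23 h at 37 C. Cell viability came from CellTiter-Fluor signal read after a further 1 h.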

Assay [2] can be described thus: Nuclear factor erythroid 2-related factor 2/antioxidant responsive element (Nrf2/ARE) small molecule agonists: luciferase reporter gene qHTS assay in human keratinocytes (AID 1919969; also: nearly all actives have a fitted effect of over 35% in size; also: potency is read from the fitted curve at half-maximal effect). (In general: Reporter assays use an easily measured gene product as a stand-in for the process of interest.)
In assay [3] the target is Gonadotropin-releasing hormone receptor (Homo sapiens) (UniProt P30968). The assay is described as follows: Human gonadotropin-releasing hormone receptor (GnRHR) small molecule agonists, calcium flux assay in GnRHR-HEK293 cells (AID 1920063). Also: nearly all actives have a fitted effect of over 35% in size. In outline: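 We seeded human GnRHR-expressing HEK293 cells for 18 hours, loaded them with calcium dye for an hour at 37 C, added test compounds, and recorded fluorescence intensity kinetically for three minutes.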
Chain of Gonadotropin-releasing hormone receptor (Homo sapiens) (P30968 whole entry, looked up): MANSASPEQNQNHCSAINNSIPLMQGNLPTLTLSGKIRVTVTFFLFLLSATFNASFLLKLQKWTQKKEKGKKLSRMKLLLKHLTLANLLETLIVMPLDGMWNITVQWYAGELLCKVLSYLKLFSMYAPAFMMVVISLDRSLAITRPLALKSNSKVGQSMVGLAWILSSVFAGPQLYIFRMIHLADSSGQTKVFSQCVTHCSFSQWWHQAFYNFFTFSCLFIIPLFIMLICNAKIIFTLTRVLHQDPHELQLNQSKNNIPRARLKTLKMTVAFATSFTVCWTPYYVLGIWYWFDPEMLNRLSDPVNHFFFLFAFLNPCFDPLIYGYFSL

Assay [4] concerns the target KiSS-1 receptor (Homo sapiens) (UniProt Q969F8). The assay is described as follows: Human kisspeptin (KISS1R) small molecule agonists, calcium flux assay in KISS1R-HEK293 cells (AID 1920064; active = well fitted curve in the direction sought with a large enough effect in the repeat runs; an effect the other way counts as inactive or inconclusive). Summed up: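 Kinetic calcium assay, 1 s sampling over 3 min at Ex/Em 480/540, in HEK293 cells engineered with human KISS1R; compounds delivered in DMSO after 1 h dye loading.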
(In general: Calcium assays in cells follow changes in intracellular calcium, usually with a dye or a luminescent sensor.)

Assay [5] is described as follows: G protein-coupled receptor (GPCR) small molecule agonists, calcium flux assay: HEK293 wild type cell line counter screen (AID 1920065). Summed up:
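Calcium-sensitive dye, loaded 1 h at 37 C into cells cultured 18 h, reports compound-evoked calcium release as fluorescence (Ex/Em 480/540), measured over 3 min. Agonist mode; 15-point titrations, triplicate.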

A short description of assay [6]: p53 small molecule agonists, cell-based qHTS assay with rat liver microsomes (AID 1963578). Also: potency is read from the fitted curve at half-maximal effect. Summed up:
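Fluorescence from a beta-lactamase reporter under a p53 response element was measured after cells had been incubated 16 h at 37 C with test compound and rat liver microsomes plus NADPH (0.5 mg/mL final each).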
Background: qHTS replaces the single test concentration by a dilution series.

Assay [7] is described as follows: p53 small molecule agonists, cell-based qHTS assay with human liver microsomes: qHTS cell viability counter screen (AID 1963579). Also: nearly all actives have a fitted effect of over 45% in size. In outline: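 Seed p53RE-bla cells at 4,000 per well; incubate 5 h at 37 C; add compound, human liver microsomes and NADPH; incubate 16 h at 37 C; add CellTiter-Glo; after 30 min at room temperature, read luminescence.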
Assay [8] in a line: p53 small molecule agonists, cell-based qHTS assay with rat liver microsomes: qHTS cell viability counter screen (AID 1963580). Also: nearly all actives have a fitted effect of over 45% in size. Summed up:
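HCT-116 p53RE-bla, 4,000 cells/well, 5 h pre-incubation; cpd + rat liver microsomes 0.5 mg/mL + NADPH 0.5 mg/mL (final); 16 h, 37 C; CellTiter-Glo, 30 min RT; luminescence.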

Assay [9] can be described thus: p53 small molecule agonists, cell-based qHTS assay (AID 1963582; active = well fitted activation curve with a large enough effect in the signal ratio in the repeat runs, not every such curve was filed as active; the % refers to the signal ratio). Summed up: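 In this cell-based concentration-response screen, a p53 response element drives beta-lactamase; cells received DMSO-borne compounds after 5 h culture and were incubated a further 16 h before FRET substrate development.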
For assay [10], the target named is 5-hydroxytryptamine receptor 2A (Homo sapiens) (UniProt P28223). The assay is described as follows: 5-hydroxytryptamine receptor 2A (HTR2A) small molecule antagonists, cell-based qHTS assay (AID 1963586). Also: nearly all actives have a fitted effect of over 45% in size. Summed up:
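Antagonist-mode intracellular calcium assay: DOI (4 nM) added after 5 min compound pre-incubation at room temperature to dye-loaded HTR2A-CHO cells. Fluorescence followed for 3 min, sampled every second.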

For assay [11] the target is unchanged. The assay is described as follows: 5-hydroxytryptamine receptor 2A (HTR2A) small molecule agonists, cell-based qHTS assay (AID 1963587). Also: nearly all actives have a fitted effect of over 30% in size. In outline: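 Kinetic calcium-flux fluorescence (2 min, 1 sec intervals) after compound addition in agonist mode. HTR2A-CHO cells were cultured 18 h, then dye-loaded 1 h at 37 C.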
The target in assay [12] is Muscarinic acetylcholine receptor M1 (Homo sapiens) (UniProt P11229). Description: Cholinergic receptor muscarinic 1 (CHRM1) small molecule agonists, cell-based qHTS assay (AID 1963589). Also: nearly all actives have a fitted effect of over 35% in size. Summed up:
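Measures agonist-induced intracellular calcium rise. Stable human CHRM1 CHO line, 1 h dye load at 37 C, compounds from DMSO, kinetic fluorescence read.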

Assay [13] can be described thus: cAMP Responsive Elements (CRE) small molecule agonists, cell-based qHTS assay (AID 1963590). Summed up:
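A CRE-responsive beta-lactamase reporter in HEK 293T cells was used. Treatment ran 3 h at 37 C; detection used LiveBLAzer B/G FRET substrate for 2 h at room temperature.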

A short description of assay [14]: cAMP Responsive Elements (CRE) small molecule antagonists, cell-based qHTS assay (AID 1963591; active = well fitted inhibition curve with a large enough effect in the signal ratio in the repeat runs, not every such curve was filed as active; the % refers to the signal ratio). In outline: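 HEK293T cells carrying a CRE-driven beta-lactamase reporter receive compound and NKH477 (0.25 uM final) for 3 h. Fluorescence from LiveBLAzer B/G FRET substrate is read after 2 h at room temperature.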
Assay [15] has as its target Beta-2 adrenergic receptor (Homo sapiens) (UniProt P07550). The assay is described as follows: Adrenergic beta2 receptor (ADRB2) small molecule antagonists, cell-based qHTS assay (AID 1963592). Also: series mostly up to about 92 µM; nearly all actives have a fitted effect of over 50% in size. Summed up:
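Cells (CHO, stable ADRB2 overexpression) incubated 18-20hr at 37C; compounds added from DMSO; agonist mix (1nM isoproterenol, 100uM IBMX, 25uM Ro-20-1724) added; 0.5hr RT; d2-cAMP and anti-cAMP-cryptate added; 1hr RT; 665/615 nm read.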

Assay [16] shares this target. Description: Adrenergic beta2 receptor (ADRB2) small molecule agonists, cell-based qHTS assay (AID 1963593).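 Also: CHO cells stably overexpressing human ADRB2.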 Summed up: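 CHO cells stably over-expressing ADRB2 were plated overnight at 37C, then dosed with compounds plus a stimulation mix containing 100uM IBMX and 25uM Ro-20-1724 for 0.5hr at room temperature. cAMP was measured by HTRF competition, 1hr.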
The target in assay [17] is D(2) dopamine receptor (Homo sapiens) (UniProt P14416). Description: Dopamine D2 receptor (DRD2) small molecule agonists, cell-based qHTS assay (AID 1963594). Also: nearly all actives have a fitted effect of over 35% in size. In outline:
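cAMP accumulation in DRD2-HEK293 cells measured by HTRF after 1 h detection; compounds added 10 min before NKH477 (200nM […]) forskolin-analogue stimulation, 30 min at room temperature, with Ro20-1724 present at 0.1 mM final.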

For assay [18] the target is unchanged. The assay is described as follows: Dopamine D2 receptor (DRD2) small molecule antagonists, cell-based qHTS assay (AID 1963595; active = well fitted inhibition curve with a large enough effect in the signal ratio in the repeat runs, with a control signal flat; the % refers to the signal ratio). In outline:
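In this cell-based antagonist screen, compounds act for 10 min at room temperature before a 30 min challenge with 12 nM quinpirole and 200 nM NKH477. cAMP is quantified by HTRF competition in DRD2-HEK293 cells containing 0.1 mM Ro20-1724.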

In assay [19] the target is Muscarinic acetylcholine receptor M1 (Homo sapiens) (UniProt P11229). Description: Cholinergic receptor muscarinic 1 (CHRM1) small molecule antagonists, cell-based qHTS assay (AID 1963588). Also: nearly all actives have a fitted effect of over 40% in size. Summed up: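 CHRM1-CHO calcium-flux assay, antagonist mode. Cells were seeded 18 h, dye-loaded 1 h at 37 C and given compound for 5 min at RT, then acetylcholine was added at 50nM. FDSS fluorescence was read 3 min; 15 concentrations, three runs.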
Chain of Muscarinic acetylcholine receptor M1 (Homo sapiens) (P11229 whole entry, looked up): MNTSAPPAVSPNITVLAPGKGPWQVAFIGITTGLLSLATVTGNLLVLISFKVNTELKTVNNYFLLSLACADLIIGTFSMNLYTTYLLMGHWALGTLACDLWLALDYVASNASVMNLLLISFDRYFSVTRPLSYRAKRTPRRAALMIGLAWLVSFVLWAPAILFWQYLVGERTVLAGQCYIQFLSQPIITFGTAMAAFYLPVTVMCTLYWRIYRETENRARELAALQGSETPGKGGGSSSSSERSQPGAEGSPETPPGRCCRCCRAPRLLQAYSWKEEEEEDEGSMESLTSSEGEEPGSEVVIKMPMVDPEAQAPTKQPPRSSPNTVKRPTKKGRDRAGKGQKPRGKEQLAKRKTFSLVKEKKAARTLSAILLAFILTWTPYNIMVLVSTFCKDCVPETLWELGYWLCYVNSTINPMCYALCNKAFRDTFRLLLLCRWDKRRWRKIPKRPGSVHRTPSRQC

The nature of assay [20]: p53 small molecule agonists, cell-based qHTS assay: qHTS cell viability counter screen (AID 1963581). Also: nearly all actives have a fitted effect of over 45% in size. In outline:
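Following 5 h attachment, HCT-116 p53RE-bla cells took up compound for 16 h at 37 C; the reporter was read with B/G FRET substrate (2 h RT), and viability then via CellTiter-Glo ATP luminescence.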

Chain of 5-hydroxytryptamine receptor 2A (Homo sapiens) (P28223 whole entry, looked up): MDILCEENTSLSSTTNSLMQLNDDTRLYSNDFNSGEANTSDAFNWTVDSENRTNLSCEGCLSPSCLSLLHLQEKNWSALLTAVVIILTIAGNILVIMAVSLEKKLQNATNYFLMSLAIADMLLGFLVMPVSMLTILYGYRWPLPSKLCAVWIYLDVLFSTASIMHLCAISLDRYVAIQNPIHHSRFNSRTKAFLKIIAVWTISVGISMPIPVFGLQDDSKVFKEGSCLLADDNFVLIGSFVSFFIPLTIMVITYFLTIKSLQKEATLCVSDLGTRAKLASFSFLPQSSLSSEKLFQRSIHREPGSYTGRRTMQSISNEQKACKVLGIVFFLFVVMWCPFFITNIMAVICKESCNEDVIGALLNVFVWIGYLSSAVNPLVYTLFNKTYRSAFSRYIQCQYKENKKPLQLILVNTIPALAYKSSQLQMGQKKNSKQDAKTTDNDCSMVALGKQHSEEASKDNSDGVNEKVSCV
Chain of D(2) dopamine receptor (Homo sapiens) (P14416 whole entry, looked up): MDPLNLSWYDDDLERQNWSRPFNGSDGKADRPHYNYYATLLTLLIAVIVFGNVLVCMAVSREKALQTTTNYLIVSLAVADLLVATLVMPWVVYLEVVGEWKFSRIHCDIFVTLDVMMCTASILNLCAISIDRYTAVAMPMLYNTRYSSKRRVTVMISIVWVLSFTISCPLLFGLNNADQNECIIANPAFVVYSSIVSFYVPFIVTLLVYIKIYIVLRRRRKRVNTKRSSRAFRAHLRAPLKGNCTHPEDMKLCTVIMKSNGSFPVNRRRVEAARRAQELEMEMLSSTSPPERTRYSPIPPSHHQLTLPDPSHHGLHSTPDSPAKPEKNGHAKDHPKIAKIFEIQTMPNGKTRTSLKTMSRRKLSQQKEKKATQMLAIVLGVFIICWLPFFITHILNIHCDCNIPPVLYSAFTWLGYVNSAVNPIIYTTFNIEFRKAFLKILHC
Chain of KiSS-1 receptor (Homo sapiens) (Q969F8 whole entry, looked up): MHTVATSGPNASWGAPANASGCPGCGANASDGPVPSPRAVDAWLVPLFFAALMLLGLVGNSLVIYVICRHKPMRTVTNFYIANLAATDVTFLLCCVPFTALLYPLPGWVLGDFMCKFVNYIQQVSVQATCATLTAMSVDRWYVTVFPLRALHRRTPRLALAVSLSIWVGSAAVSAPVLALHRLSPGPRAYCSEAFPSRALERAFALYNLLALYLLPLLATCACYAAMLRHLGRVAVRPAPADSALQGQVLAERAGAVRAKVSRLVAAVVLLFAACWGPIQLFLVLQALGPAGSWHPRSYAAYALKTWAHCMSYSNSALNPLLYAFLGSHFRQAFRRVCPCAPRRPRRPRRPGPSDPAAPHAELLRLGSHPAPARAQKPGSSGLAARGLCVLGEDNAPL
Chain of Beta-2 adrenergic receptor (Homo sapiens) (P07550 whole entry, looked up): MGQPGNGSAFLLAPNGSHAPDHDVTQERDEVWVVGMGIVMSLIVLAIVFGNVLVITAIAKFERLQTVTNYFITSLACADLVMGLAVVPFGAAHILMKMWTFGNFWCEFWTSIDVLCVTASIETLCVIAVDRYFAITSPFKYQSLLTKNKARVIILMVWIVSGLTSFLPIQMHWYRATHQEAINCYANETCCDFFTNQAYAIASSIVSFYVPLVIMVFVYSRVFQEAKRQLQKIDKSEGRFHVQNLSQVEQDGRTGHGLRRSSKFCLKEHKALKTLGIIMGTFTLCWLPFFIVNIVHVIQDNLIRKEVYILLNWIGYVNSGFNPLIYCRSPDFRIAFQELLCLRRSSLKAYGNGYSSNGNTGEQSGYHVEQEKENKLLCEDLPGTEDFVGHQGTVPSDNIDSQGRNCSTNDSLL

As to `CCCCCCCCCCCCN1CCCCCC1=O`, in assay [1], the Potency is 61.1 µM (active). Besides, the Potency result in assay [2], in [3], in assay [4], in [5], in assay [6] and in assay [7] was “inactive” in each case. The Potency entry in [8], in assay [9], in assay [10], in assay [11], in assay [12] and in [13] was “inactive” in each case. Also, the Potency entry in assay [14], in [15], in assay [16], in assay [17] and in assay [18] was “inactive” in each case.

Regarding `CCn1nc(C)c2c1C(=O)NCC(c1ccc(O)cc1)=N2`, the Potency result in assay [1], in assay [2], in assay [3], in assay [4], in assay [5] and in assay [6] was “inactive” in each case. Also, the Potency entry in [7], in [8], in assay [9], in [10], in [11] and in assay [19] was “inactive” throughout. Moreover, the Potency result in [12], in assay [13], in assay [15], in assay [16] and in assay [17] was “inactive” throughout.

With `CCCc1ccc(OCC(=O)N2CCN(C(=O)COc3ccc(CCC)cc3OC)CC2)c(OC)c1`, the Potency entry in assay [1], in assay [2], in assay [3], in assay [4], in assay [5] and in assay [6] was “inactive” each time. Also, the Potency result in assay [7], in [8], in assay [20], in [11], in assay [19] and in assay [12] was “inactive” in each case. The Potency result in [13], in assay [14], in assay [15], in assay [17] and in [18] was “inactive” each time.

Take `CCCNC(C)C(=O)Nc1c(C)csc1C(=O)OC` (stereo not drawn): the Potency entry in assay [1], in assay [2], in [3], in assay [4], in assay [5] and in assay [6] was “inactive” throughout. The Potency entry in assay [7], in assay [8], in assay [9], in [10], in [11] and in assay [19] was “inactive” each time. In addition, the Potency entry in assay [12], in assay [14], in assay [15], in assay [16] and in assay [18] was “inactive” each time.

With `CCOC(=O)C1=C(C)NC(C)=C(C(=O)OCC)C1c1ccccc1/C=C/C(=O)OC(C)(C)C`, the results for the Potency in assay [1] and in [6] were 18.8 µM (active) and 19.9 µM (active), respectively. In addition, the Potency entry in assay [2], in assay [3], in assay [4], in assay [5], in assay [7] and in assay [8] was “inactive” each time. In addition, the Potency result in assay [15], in assay [17] and in [18] was “inactive” each time.

Take `CCCCCCCCCCC[C@@H](C[C@@H]1OC(=O)[C@H]1CCCCCC)OC(=O)[C@H](CC(C)C)NC=O`: the Potency entry in assay [1], in [2], in assay [3], in [4], in [5] and in assay [6] was “inactive” in each case. The Potency entry in [7], in assay [20], in assay [10], in assay [11], in assay [12] and in assay [13] was “inactive” each time. Further, the Potency result in assay [14], in assay [15], in [17] and in assay [18] was “inactive” in each case.

`CN(C)c1ccc(N=NS(=O)(=O)O)cc1`: the Potency entry in assay [1], in [3], in [4], in [5], in assay [6] and in assay [7] was “inactive” in each case. The Potency entry in [8], in assay [20], in [10], in [12] and in assay [17] was “inactive” each time. Also, in assay [2], the Potency was 25.6 µM (active).
